# Results filed as inconclusive are left out. A call without a number means that no potency is given here. Activity calls are given as the source filed them. Unless noted, calls come from the whole dose curve; as a rule, active = well fitted curve in the direction sought with a large enough effect; inconclusive = small, poorly fitted or top-dose-only effect, or another doubt; inactive = no such curve, though single readings can be large; an effect the other way counts as inactive or inconclusive.
# Assays:
# [1] = NS1 protein of Zika virus - qHTS assay to identify small molecule inhibitors in human HEK 293 cells (AID 1347053); note: series mostly up to about 46 µM; nearly all actives have a fitted effect of over 55% in size
# How it was run: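 HEK 293 cells pretreated with compound for 1 h, then infected with ZIKV MR766 (MOI 0.5) for 24 h at 37 C. NS1 detected by TR-FRET with two anti-NS1 antibodies; normalized to uninfected (0%) and infected (100%) wells.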
# [2] = qHTS of pediatric cancer cell lines to identify multiple opportunities for drug repurposing: Primary screen for TC32 cells (AID 1347089); note: nearly all actives have a fitted effect of over 60% in size
# How it was run: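 Luminescent ATP read-out (CellTiter-Glo) of metabolically active TC32 cells after 48 h exposure. Concentration-response curves came from 11-point (MIPE, 0.78 nM–46 µM) or 8-point (NPC, 0.59 nM–46 µM) primary titrations; follow-up used 11 points.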
# [3] = qHTS of pediatric cancer cell lines to identify multiple opportunities for drug repurposing: Primary screen for SJ-GBM2 cells (AID 1347091)
# How it was run: (§1)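 Cell viability, CellTiter-Glo luminescence; 500-1,000 cells/well, 8- or 11-point titration, 48 h compound exposure at 37 degrees C, 5% CO2. Controls: DMSO neutral, bortezomib 2.3 µM final as positive.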
# [4] = qHTS of pediatric cancer cell lines to identify multiple opportunities for drug repurposing: Primary screen for A673 cells (AID 1347092); note: nearly all actives have a fitted effect of over 45% in size; note: potency is the fitted concentration of half-maximal effect
# From the text: Drug repurposing or repositioning has been offered as a strategy for drug development in oncology programs. This approach has special potential for childhood cancers and other rare or orphan diseases, where the expected return on new drug development has been a disincentive to pharmaceuticals. […] In this project we exploit the poly-pharmacology of drugs to discover new indications via phenotypic screening of a panel of 19 well-characterized cell lines derived from solid tumors seen in children and adolescents. The goal is to identify approved drugs with previously unrecognized anticancer properties that has the potential to reveal new mechanisms and biological processes involved in carcinogenesis or drug resistance. We employed a titration-based paradigm (quantitative high-throughput screening or qHTS), where all compounds were tested at multiple concentrations for their effect on cell viability. Concentration-response curves (CRCs) were derived directly from the primary screen, and both potency and efficacy values were used to identify compounds with robust bioactivity profiles. We screened the NIH Chemical Genomics Center (NCGC) Pharmaceutical Collection (NPC) and Mechanism Interrogation Plate (MIPE) small molecule collections of approved and investigational compounds against these cell lines; and measured metabolically active cells after 48 hours of compound treatment as a proxy for cell viability. […] Assay Submitter: Nathalia J. Martinez, National Center for Advancing Translational Sciences, National Institutes of Health, Rockville, MD, USA; email: natalia.martinez@nih.gov. Shen, M et al. Quantitative high-throughput phenotypic screening of pediatric cancer cell lines identifies multiple opportunities for drug repurposing. Oncotarget 2017 Dec 19;9(4):4758-4772. PMID 29435139.
# The cells were obtained from University of North Carolina (UNC), Pediatric Preclinical Testing Program (PPT), and Coriell Institute (CI). qHTS cell viability assay: Cells were assayed in growth media at a density of 500-1,000 cells/well. Five microliters of cells were dispensed into 1,536-well, white, solid-bottom, TC-treated plates (Greiner Bio One) using a multidrop dispenser and incubated at 37 degrees C, 5% CO2, under a humidified atmosphere for 5 hours. Twenty-three nanoliters of compounds and controls (neutral control DMSO or positive control bortezomib at final concentration of 2.3 uM) were subsequently transferred by Kalypsys pintool. For primary screens, the MIPE collection was tested at 11-point dilutions (final concentrations range from 0.78 nM to 46 µM) and the NPC collection at 8-point dilutions (final concentrations range from 0.59 nM to 46 µM). Compounds tested in follow-up screens were assayed at 11-point dilutions. Cells were incubated for 48 hours, followed by addition of 3 uL of CellTiter-Glo (Promega). After a 15min incubation at room temperature, samples were analyzed for luminescence intensity using a ViewLux High-throughput CCD imager equipped with clear filters.
# [5] = qHTS of pediatric cancer cell lines to identify multiple opportunities for drug repurposing: Primary screen for BT-37 cells (AID 1347094); note: potency is the fitted concentration of half-maximal effect
# How it was run: (§2)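 Cells seeded at 500-1,000 cells/well in growth media, rested 5 hours at 37 degrees C, 5% CO2, then dosed; MIPE compounds at 11-point (from 0.78 nM) and NPC at 8-point (from 0.59 nM) final concentrations. Viability by CellTiter-Glo luminescence after 48 hours.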
# [6] = molecular target: Tyrosine-protein phosphatase non-receptor type substrate 1 (Homo sapiens) + Leukocyte surface antigen CD47 (Homo sapiens) (UniProt P78324+Q08722); assay: CD47-SIRPalpha protein protein interaction - LANCE assay qHTS validation (AID 1347057; active = well fitted curve in the direction sought with a large enough effect in the signal ratio, with a control signal flat, not every such curve was filed as active; the % refers to the signal ratio; note: series mostly up to about 38 µM)
# From the text: SIRPalpha is a myeloid cell expressed immunomodulatory receptor that binds the tumor expressed immune checkpoint CD47. Therapeutic disruption of this interaction leads to immune-mediated tumor rejection. This assay was used to quantitate CD47-SIRPalpha binding biochemically and evaluate chemical libraries for novel CD47-SIRPalpha inhibitors. To recapitulate the biological interaction of CD47 and SIRPalpha, we designed expression constructs to produce their recombinant, soluble, extracellular interaction domains. CD47 was produced with an N-terminal 6His tag. SIRPalpha was produced with an N-terminal Avi-Tag for site-specific biotin incorporation. The CD47-SIRPalpha interaction was measured by TR-FRET using affinity tag linked reagents (anti-6His-Eu donor and streptavidin-APC acceptor). SIRPalpha without biotin incorporation was used as a positive control inhibitor.
# PROTOCOL TABLE (as described by Miller, T. et al. 2019)
# SEQUENCE No. (e.g., 1, 2, 3, etc.); […] (e.g., Cells, Incubation, Reagent, etc.); VALUE and DESCRIPTION.
# 1a. Reagent. 3 uL CD47-His (12.5 nM) and Anti-His Eu Donor reagent (3 nM) added to respective wells in Assay buffer; white/solid bottom high base, med bind 1536-well plates (Greiner 789075)
# 1b. Reagent. 2 uL Assay buffer negative control for background fluorescence
# 2. Reagent. […]
# [7] = molecular target: Parathyroid hormone/parathyroid hormone-related peptide receptor (Homo sapiens) (UniProt Q03431); assay: qHTS for PTHR1 Agonists: Optimization Screen against the NCGC LOPAC library (AID 1347079);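 note: GloSensor cAMP luminescence in HEK-293 GP2 cells expressing human PTHR1 with IBMX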
# From the text: The goal of the proposed studies is to discover new compounds that act as potent agonists on the parathyroid hormone receptor type-1 (PTHR1). The PTHR1 plays critical roles in maintaining blood calcium and phosphate levels, as well as in controlling bone remodeling. PTHR1 agonists could thus be useful for treating diseases such as hypoparathyroidism and osteoporosis. In the former disease, an agonist drug would help maintain normal blood calcium and phosphate levels under conditions of parathyroid hormone deficiency. In the latter disease, an agonist drug would stimulate new bone formation and thus reduce the risk of fracture, under conditions of bone fragility, as occurs in aging. We performed an optimization assay of the quantitative high-throughput screening (qHTS) for the parathyroid hormone receptor type-1 (PTHR1) against the NCGC LOPAC library collection of […] compounds using a unique HEK-293-derived cell line (GP2) that expresses the PTHR1 and a GloSensor cAMP reporter construct. Increase in signal (activation / agonist) is the desired outcome for compounds of interest. NIH Chemical Genomics Center [NCGC] […]
# Reagents / Controls: M-PTH (1-15) peptide hormone fragments was provided by the assay provider and was used as a control. […] Luminescence signal was obtained using the PerkinElmer ViewLux plate reader after 15min or room temperature incubation.
# [8] = qHTS of pediatric cancer cell lines to identify multiple opportunities for drug repurposing: Primary screen for DAOY cells (AID 1347090); note: series mostly up to about 46 µM; nearly all actives have a fitted effect of over 55% in size
# How it was run: as §1
# [9] = qHTS of pediatric cancer cell lines to identify multiple opportunities for drug repurposing: Primary screen for SK-N-MC cells (AID 1347093); note: potency is the fitted concentration of half-maximal effect
# How it was run: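 Metabolically active cells were quantified by ATP-dependent luminescence (CellTiter-Glo, 15 min at room temperature) following 48 h treatment. Cells had been plated at 500-1,000 per well and settled for 5 h beforehand.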
# [10] = qHTS of pediatric cancer cell lines to identify multiple opportunities for drug repurposing: Primary screen for NB-EBc1 cells (AID 1347095)
# How it was run: as §2
# Sequence of Tyrosine-protein phosphatase non-receptor type substrate 1 (Homo sapiens) + Leukocyte surface antigen CD47 (Homo sapiens) (P78324 whole entry, looked up): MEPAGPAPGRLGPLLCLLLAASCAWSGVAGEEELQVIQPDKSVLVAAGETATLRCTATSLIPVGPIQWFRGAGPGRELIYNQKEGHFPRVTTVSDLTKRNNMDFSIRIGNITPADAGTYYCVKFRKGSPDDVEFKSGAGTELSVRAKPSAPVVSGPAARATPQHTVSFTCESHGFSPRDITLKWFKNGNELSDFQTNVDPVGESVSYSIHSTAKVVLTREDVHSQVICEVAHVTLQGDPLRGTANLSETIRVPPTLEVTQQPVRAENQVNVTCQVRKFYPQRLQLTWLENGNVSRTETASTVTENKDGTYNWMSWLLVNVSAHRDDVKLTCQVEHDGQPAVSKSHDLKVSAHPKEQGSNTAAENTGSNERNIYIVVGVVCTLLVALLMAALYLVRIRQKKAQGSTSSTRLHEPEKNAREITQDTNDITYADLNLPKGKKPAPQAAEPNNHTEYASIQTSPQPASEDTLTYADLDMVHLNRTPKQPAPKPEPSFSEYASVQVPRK
# Sequence of Tyrosine-protein phosphatase non-receptor type substrate 1 (Homo sapiens) + Leukocyte surface antigen CD47 (Homo sapiens) (Q08722 whole entry, looked up): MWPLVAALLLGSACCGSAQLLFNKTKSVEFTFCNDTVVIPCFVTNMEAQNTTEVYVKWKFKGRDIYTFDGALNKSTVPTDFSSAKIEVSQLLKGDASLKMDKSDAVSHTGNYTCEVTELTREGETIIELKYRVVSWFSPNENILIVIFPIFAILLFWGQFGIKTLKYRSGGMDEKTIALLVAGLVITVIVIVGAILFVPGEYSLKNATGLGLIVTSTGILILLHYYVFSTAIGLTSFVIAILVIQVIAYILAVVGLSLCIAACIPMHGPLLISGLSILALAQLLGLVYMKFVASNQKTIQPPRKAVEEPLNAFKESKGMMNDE
# Sequence of Parathyroid hormone/parathyroid hormone-related peptide receptor (Homo sapiens) (Q03431 whole entry, looked up): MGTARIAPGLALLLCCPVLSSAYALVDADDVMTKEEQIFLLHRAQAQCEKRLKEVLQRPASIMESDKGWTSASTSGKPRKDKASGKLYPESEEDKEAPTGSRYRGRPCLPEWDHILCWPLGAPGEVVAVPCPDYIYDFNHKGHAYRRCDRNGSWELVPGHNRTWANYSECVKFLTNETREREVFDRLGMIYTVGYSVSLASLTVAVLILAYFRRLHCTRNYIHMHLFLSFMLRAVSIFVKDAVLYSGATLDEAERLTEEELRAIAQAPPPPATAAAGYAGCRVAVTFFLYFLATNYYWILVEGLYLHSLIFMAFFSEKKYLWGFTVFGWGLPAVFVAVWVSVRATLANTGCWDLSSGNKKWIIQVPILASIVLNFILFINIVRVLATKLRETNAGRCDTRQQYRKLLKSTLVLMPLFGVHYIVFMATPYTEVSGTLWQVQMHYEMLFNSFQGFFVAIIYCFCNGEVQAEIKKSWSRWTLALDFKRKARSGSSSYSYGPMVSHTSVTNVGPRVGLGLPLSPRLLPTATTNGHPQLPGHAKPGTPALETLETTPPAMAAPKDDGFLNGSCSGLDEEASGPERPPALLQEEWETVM
Structure (SMILES),outcome [1],outcome [2],outcome [3],Potency [4],Potency [5],outcome [6],outcome [7],outcome [8],Potency [9],outcome [10]
CC(=O)Oc1cccc2c1C(=O)c1c(OC(C)=O)cc(C(=O)O)cc1C2=O,inactive,inactive,inactive,21.1 µM (active),inactive,,,,,
Oc1ccc(/C=C/c2cc(O)cc(O)c2)cc1,inactive,inactive,,,19.5 µM (active),inactive,inactive,inactive,15 µM (active),inactive
O=C(O)CCC(=O)c1ccc(-c2ccccc2)cc1,inactive,inactive,inactive,inactive,inactive,,,inactive,inactive,inactive
O=C(OCc1ccccc1)c1ccc(O)cc1,inactive,inactive,inactive,inactive,inactive,,,inactive,inactive,inactive
CN(C)CCCSc1ccccc1NC(=O)/C=C/c1ccccc1,inactive,inactive,,,inactive,,,inactive,inactive,inactive
COc1ccc2nc(NC(=O)Nc3ccccc3)sc2c1,inactive,inactive,inactive,inactive,inactive,,,inactive,inactive,inactive
Nc1ccc(N=Nc2ccccc2)c(N)n1,inactive,inactive,inactive,inactive,inactive,,,inactive,inactive,inactive
O=C1c2ccccc2C(=O)c2c1ccc(O)c2O,inactive,inactive,,inactive,,,,inactive,inactive,inactive

# Reference: PubChem BioAssay (NCATS)
